Measured values published in PubChem BioAssay AID1159580 (chemical genetic matrix, 2015).
Out of some 5,500 compounds screened, about 2,000 (36%) were called active. Roughly 18% stayed inconclusive and do not appear here. Cut-off read from the data, not from the text of the source: active = normalized growth mostly below about 0.91 (no sharp cut-off); inconclusive = no clear call, values can overlap the other calls; inactive = mostly above about 0.92. This is one part of the list.

Assay: chemical genetic growth profiling, strain panel (AID 1159580);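 note: tested at 20 µM; growth read once vehicle control cultures reached saturation at 30 °C; 1 = growth at the plate median or of vehicle wells; lower values mean less growth of the strain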
Details: growth OD

Measured: normalized growth

COc1cc2c(cc1OC)C1C(=O)c3c(O)cc4c(c3OC1CO2)C=CC(C)(C)O4 (stereo unspecified)
inactive: S. cerevisiae deletion strains, locus YBR021W, strain FUR4, hits give low values 1.01 | S. cerevisiae deletion strains, locus YBR229C, strain ROT2, hits give low values 1 | S. cerevisiae deletion strains, locus YCL029C, strain bik1, hits give low values 1.01 | S. cerevisiae deletion strains, locus YDL035C, strain GPR1, hits give low values 0.965 | S. cerevisiae deletion strains, locus YDL074C, strain BRE1, hits give low values 0.962 | S. cerevisiae deletion strains, locus YDL101C, strain DUN1, hits give low values 1.01 | S. cerevisiae deletion strains, locus YDL134C, strain PPH21, hits give low values 0.985 | S. cerevisiae deletion strains, locus YDL185W, strain tfp1, hits give low values 1.01 | S. cerevisiae deletion strains, locus YDL192W, strain arf1, hits give low values 0.98 | S. cerevisiae deletion strains, locus YDR101C, strain arx1, hits give low values 1.02 | S. cerevisiae deletion strains, locus YDR162C, strain NBP2, hits give low values 1 | S. cerevisiae deletion strains, locus YDR318W, strain mcm21, hits give low values 0.995 | S. cerevisiae deletion strains, locus YDR388W, hits give low values 1 | S. cerevisiae deletion strains, locus YDR502C, strain sam2, hits give low values 1.03 | S. cerevisiae deletion strains, locus YEL061C, strain CIN8, hits give low values 0.989 | S. cerevisiae deletion strains, locus YER110C, hits give low values 1.02 | S. cerevisiae deletion strains, locus YER155C, strain BEM2, hits give low values 1.02 | S. cerevisiae deletion strains, locus YER167W, strain BCK2, hits give low values 1 | S. cerevisiae deletion strains, locus YGL078C, strain dbp3, hits give low values 1.03 | S. cerevisiae deletion strains, locus YGL086W, strain mad1, hits give low values 1.02 | S. cerevisiae deletion strains, locus YGL248W, strain PDE1, hits give low values 1.01 | S. cerevisiae deletion strains, locus YGR135W, strain pre9, hits give low values 1.06 | S. cerevisiae deletion strains, locus YGR252W, strain gcn5, hits give low values 1.03 | S. cerevisiae deletion strains, locus YHR079C, strain IRE1 (second series), hits give low values 1.01 | S. cerevisiae deletion strains, locus YHR094C, strain hxt1, hits give low values 1.02 | S. cerevisiae deletion strains, locus YHR129C, strain ARP1, hits give low values 0.991 | S. cerevisiae deletion strains, locus YHR200W, strain rpn10, hits give low values 1.01 | S. cerevisiae deletion strains, locus YIL066C, strain RNR3, hits give low values 0.981 | S. cerevisiae deletion strains, locus YIL073C, strain SPO22, hits give low values 1.08 | S. cerevisiae deletion strains, locus YIL125W, strain kgd1, hits give low values 1.02 | S. cerevisiae deletion strains, locus YIR030C, strain dcg1, hits give low values 1.03 | S. cerevisiae deletion strains, locus YJL095W, strain BCK1, hits give low values 1.01 | S. cerevisiae deletion strains, locus YJL134W, strain LCB3, hits give low values 0.998 | S. cerevisiae deletion strains, locus YJL168C, strain set2, hits give low values 1 | S. cerevisiae deletion strains, locus YJL187C, strain SWE1 (second series), hits give low values 0.997 | S. cerevisiae deletion strains, locus YJR075W, strain HOC1, hits give low values 0.999 | S. cerevisiae deletion strains, locus YKL068W, hits give low values 1.01 | S. cerevisiae deletion strains, locus YKL085W, strain MDH1 (second series), hits give low values 1.01 | S. cerevisiae deletion strains, locus YKL085W, strain MDH1, hits give low values 1.01 | S. cerevisiae deletion strains, locus YLR039C, strain RIC1, hits give low values 0.871 | S. cerevisiae deletion strains, locus YLR058C, strain SHM2, hits give low values 0.977 | S. cerevisiae deletion strains, locus YLR102C, strain apc9, hits give low values 1.02 | S. cerevisiae deletion strains, locus YLR268W, strain sec22, hits give low values 1.01 | S. cerevisiae deletion strains, locus YLR330W, strain CHS5, hits give low values 0.987 | S. cerevisiae deletion strains, locus YLR371W, strain rom2, hits give low values 1.02 | S. cerevisiae deletion strains, locus YLR418C, strain cdc73, hits give low values 0.988 | S. cerevisiae deletion strains, locus YML016C, strain PPZ1, hits give low values 1.01 | S. cerevisiae deletion strains, locus YML032C, strain rad52, hits give low values 1.02 | S. cerevisiae deletion strains, locus YML124C, strain tub3, hits give low values 1.03 | S. cerevisiae deletion strains, locus YMR078C, strain ctf18, hits give low values 1.03 | S. cerevisiae deletion strains, locus YMR223W, strain ubp8, hits give low values 1.01 | S. cerevisiae deletion strains, locus YMR263W, strain SAP30, hits give low values 1.01 | S. cerevisiae deletion strains, locus YMR307W, strain GAS1, hits give low values 0.949 | S. cerevisiae deletion strains, locus YNL067W, strain RPL9B, hits give low values 1.01 | S. cerevisiae deletion strains, locus YNL233W, strain BNI4, hits give low values 1.01 | S. cerevisiae deletion strains, locus YNL250W, strain rad50, hits give low values 1.05 | S. cerevisiae deletion strains, locus YNL271C, strain bni1, hits give low values 1.03 | S. cerevisiae deletion strains, locus YNL298W, strain CLA4, hits give low values 1.01 | S. cerevisiae deletion strains, locus YNL307C, strain MCK1, hits give low values 1.02 | S. cerevisiae deletion strains, locus YNR052C, strain pop2, hits give low values 1.03 | S. cerevisiae deletion strains, locus YOL006C, strain TOP1, hits give low values 0.933 | S. cerevisiae deletion strains, locus YOL012C, strain htz1 1.33 | S. cerevisiae deletion strains, locus YOL147C, strain pex11, hits give low values 0.999 | S. cerevisiae deletion strains, locus YOR061W, strain CKA2, hits give low values 0.987 | S. cerevisiae deletion strains, locus YOR069W, strain VPS5, hits give low values 1.01 | S. cerevisiae deletion strains, locus YOR136W, strain idh2, hits give low values 1 | S. cerevisiae deletion strains, locus YOR144C, strain elg1, hits give low values 1.01 | S. cerevisiae deletion strains, locus YOR184W, strain ser1, hits give low values 1.01 | S. cerevisiae deletion strains, locus YOR316C, strain cot1, hits give low values 1.01 | S. cerevisiae deletion strains, locus YPR119W, strain clb2, hits give low values 1.03 | S. cerevisiae deletion strains, locus YPR141C, strain kar3, hits give low values 1.03 | S. cerevisiae deletion strains, locus YPR163C, strain tif3, hits give low values 1 | S. cerevisiae deletion strains, locus YPR167C, strain met16, hits give low values 1.03 | S. cerevisiae deletion strains, strain wtn01, hits give low values 1.01 | S. cerevisiae strains, strain wild type, hits give low values 0.932
active: S. cerevisiae deletion strains, locus YKR001C, strain vps1, hits give low values 0.718
